FAS TE block = blocks the thioesterase domain of human fatty acid synthase; P49327; recombinant FAS-TE, OMFH fluorogenic substrate, fluorescence endpoint; AID 602261; 360,000 tested, 0.67% active; inhibition, % at 15 µM;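 active = compounds whose normalised, plate-corrected inhibition of enzyme fluorescence in the single-dose primary screen is 50% or more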;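 also: 0% = DMSO with enzyme and 100% = substrate without enzyme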
CRFBP-R2 block = blocks CRF-induced signaling of the CRF-BP/CRF-R2 complex. inhibition, % at 11.8 µM. 350,000 tested, 0.59% active. HEK293 CRF-R2/CRF-BP, CRF-induced calcium fluorescence;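 active = inhibition of the ligand-induced calcium signal above about 50% at the single tested concentration, limit read from the data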
CRFR2-BP ag = agonists of human CRF-binding protein/CRF-R2 receptor complex | HEK293 CRF-R2/CRF-BP, calcium dye fluorescence (FLIPR); percent of saturating CRF peptide response | activation, % at 13.2 µM | 350,000 tested, 0.46% active;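 active = activation of at least 50%, plus an integration ratio under a set limit after plate pattern correction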;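 also: plate controls were neutral control wells without compound for no effect and CRF at EC100 for full effect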
H9c2 protect = myocardial damage modulation in H9c2 cells | 360,000 tested, 0.63% active | AID 588492 | H9c2 cardiomyocytes, H2O2 injury protection, ATPLite, 2 h | protection from H2O2 cell death, % at 20 µM;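 active = compounds giving at least 50% protection of heart cells from peroxide-induced death in the single-dose screen, raw or plate-pattern-corrected value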;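 also: 0% = DMSO wells with peroxide and 100% = DMSO wells without peroxide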
aDG glyco up = alpha-DG glycosylation activation | 360,000 tested, 0.22% active | Pro5-aDG cells, alpha-DG glycosylation AlphaScreen (IIH6); 0% Pro5, 100% B10-LARGE cell signal | activation, % at 10 µM;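 active = activation of at least 8% versus controls, or a plate z-score of at least 8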;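 also: Pro5 are CHO cells carrying HIG-tagged alpha-DG that lacks glycosylation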
PfG6PD inh = PfG6PD (Plasmodium falciparum) enzyme inhibition; PfGluPho enzyme, NADPH resazurin-diaphorase fluorescence; 350,000 tested, 0.78% active; AID 504690; inhibition, % at 20 µM;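 active = inhibition reaching at least a set limit at 20 µM in the primary screen, cut at about 59% in these data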;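 also: 0% = DMSO wells with substrate and 100% = DMSO wells lacking glucose-6-phosphate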
FAS-TE conf = FAS thioesterase (human) inhibition, confirmation. shares compounds with FAS TE block. recombinant FAS-TE, OMFH fluorogenic substrate, fluorescence. inhibition, % at 15 µM. 2,300 tested, 45% active. AID 624325;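 active = compounds inhibiting the enzyme by at least 50% at 15 µM in any one of the replicates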;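 also: 0% = enzyme with DMSO only and 100% = wells lacking enzyme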
Starred values were filed as active, the others as inactive. Only some compounds are listed: those with a hit (about 3.2% of all), similar ones and a draw of the others.

What do the screens show for `COc1ccc(NC(=O)C(Sc2nnc3ccccn23)c2ccccc2)cc1Cl` (stereo unspecified)?
FAS TE block: 19.3; CRFBP-R2 block: -57.5; CRFR2-BP ag: -0.4; H9c2 protect: 3.6; aDG glyco up: -0.2; PfG6PD inh: -13.5

Results for Cc1ccc(NC(=O)CCNS(=O)(=O)c2cccc3nonc23)cc1 ?
FAS TE block: -2.6; CRFBP-R2 block: 9.4; CRFR2-BP ag: -3.1; H9c2 protect: 1.2; aDG glyco up: -0.1; PfG6PD inh: -4.6

How did Cc1ccc(NC(=S)NCC23C=CC(O2)C2C(=O)N(c4ccc(C)cc4)C(=O)C23)cc1 (stereo unspecified) do in these assays?
FAS TE block: 12.9; CRFBP-R2 block: -14.1; CRFR2-BP ag: 0.6; H9c2 protect: -4.8; aDG glyco up: 0.1; PfG6PD inh: 4.0

What do the screens show for `COc1cccc(-n2c(CN3CCN(c4ccccn4)CC3)nc3ccc([N+](=O)[O-])cc3c2=O)c1`?
FAS TE block: 80.9*; CRFBP-R2 block: -6.0; CRFR2-BP ag: 0.1; H9c2 protect: 1.8; aDG glyco up: -0.1; PfG6PD inh: 34.7; FAS-TE conf: 81.4*

Results for COc1ccc(-n2c(CN3CCN(c4ccccc4)CC3)nc3ccc([N+](=O)[O-])cc3c2=O)c(OC)c1 ?
FAS TE block: 24.9; CRFBP-R2 block: -2.0; CRFR2-BP ag: -0.7; H9c2 protect: -5.1; aDG glyco up: -0.1; PfG6PD inh: 23.1

How did Cc1ccc(NC(=O)N(Cc2ccc3c(c2)OCO3)Cc2cc3cc4c(cc3[nH]c2=O)OCCO4)cc1 do in these assays?
FAS TE block: 75.1*; CRFBP-R2 block: 10.4; CRFR2-BP ag: 0.3; H9c2 protect: 13.7; aDG glyco up: 0.0; PfG6PD inh: 8.0; FAS-TE conf: 26.5

How did O=C(CN1c2ccccc2Sc2ccccc21)N/N=C/c1ccc([N+](=O)[O-])cc1 do in these assays?
FAS TE block: 69.1*; CRFBP-R2 block: -10.4; CRFR2-BP ag: 0.9; H9c2 protect: -5.7; aDG glyco up: 0.2; PfG6PD inh: 0.5; FAS-TE conf: 16.1

What do the screens show for `C[C@@]12C(=O)Nc3ccc(Br)cc3C(=O)N1[C@H]1c3ccccc3OC[C@@H]1[C@@H]2c1ccccc1`?
FAS TE block: 87.9*; CRFBP-R2 block: 7.9; CRFR2-BP ag: 1.4; H9c2 protect: -6.0; aDG glyco up: -0.1; PfG6PD inh: -0.9; FAS-TE conf: 16.6

How did O=C(/C=C/c1cccc(O)c1)c1ccc(N2CCOCC2)cc1 do in these assays?
FAS TE block: -5.0; CRFBP-R2 block: 4.8; CRFR2-BP ag: -0.5; H9c2 protect: -5.8; aDG glyco up: 1.0; PfG6PD inh: 10.4

What do the screens show for `COC(=O)[C@H]1[C@H]2C[C@@H]3c4[nH]c5cc(OC)ccc5c4CCN3C[C@H]2C[C@@H](OC(=O)/C=C/c2cc(OC)c(OC)c(OC)c2)[C@@H]1OC`?
FAS TE block: 54.2*; CRFBP-R2 block: -23.9; CRFR2-BP ag: 4.8; H9c2 protect: -26.3; aDG glyco up: -0.1; PfG6PD inh: 14.1; FAS-TE conf: 23.2

Results for Cc1ccc(N(CCC#N)C(=O)COC(=O)C2CCN(S(=O)(=O)c3ccc4c(c3)OCCO4)CC2)cc1 ?
FAS TE block: 12.5; CRFBP-R2 block: 9.0; CRFR2-BP ag: 1.4; H9c2 protect: -2.7; aDG glyco up: 0.4; PfG6PD inh: -3.8

Results for O=C(CNC(=O)c1ccc2c(c1)OCO2)N/N=C/c1cccc([N+](=O)[O-])c1 ?
FAS TE block: 55.0*; CRFBP-R2 block: 9.4; CRFR2-BP ag: -0.3; H9c2 protect: 5.8; aDG glyco up: 0.2; PfG6PD inh: 33.7; FAS-TE conf: 30.0

How did COc1ccc(C(=O)N/C(=C\c2cn(S(=O)(=O)N(C)C)c3ccccc23)C(=O)N2CCCC2)cc1 do in these assays?
FAS TE block: 79.5*; CRFBP-R2 block: -8.3; CRFR2-BP ag: 0.2; H9c2 protect: 5.0; aDG glyco up: -0.3; PfG6PD inh: 7.2; FAS-TE conf: 89.9*

Results for O=C1CNc2ccc(C(=O)N3CCN(c4ccccn4)CC3)cc2N1 ?
FAS TE block: -6.9; CRFBP-R2 block: 10.4; CRFR2-BP ag: -1.7; H9c2 protect: 6.9; aDG glyco up: -0.2; PfG6PD inh: 1.9

Bioassay records from PubChem.
